Experimental data taken from the supplement of paper PMC12282887.
± gives the standard deviation of the averaged measurements.

Key:
Experiment in all cases: promoter activity interaction Z-score (Lux/OD deviation from empty-vector control); higher = stronger promoter induction by the compound
[1] = system: E. coli BW25113 acrABp lux reporter
Method in brief: (§1)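 Reporter strains of E. coli BW25113 grew at 37°C in 40 µl LB Lennox in 384-well plates. Readings of OD600 and luminescence were taken every 30 min over 12 h, integrated over 0–8 h (wild type) or 1–9 h (deletion strains), and wells below 10% of the median growth value were excluded. Scores are Z-transformed residuals of growth-normalised luminescence from a fit against a control.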

[2] = system: E. coli BW25113 micFp lux reporter
Method in brief: as §1

[3] = system: E. coli BW25113 ompFp lux reporter
Method in brief: as §1

[4] = system: E. coli BW25113 robp lux reporter
Method in brief: as §1

[5] = system: E. coli BW25113 soxSp lux reporter
Method in brief: as §1

[6] = system: E. coli BW25113 tolCp lux reporter
Method in brief: as §1

[7] = 0.07 µg/ml, genetic background: wild type
[8] = 0.07 µg/ml, genetic background: ΔmarA
[9] = 0.07 µg/ml, genetic background: Δrob
[10] = 0.07 µg/ml, genetic background: ΔsoxS
[11] = 0.15 µg/ml, genetic background: wild type
[12] = 0.15 µg/ml, genetic background: ΔmarA
[13] = 0.15 µg/ml, genetic background: Δrob
[14] = 0.15 µg/ml, genetic background: ΔsoxS
[15] = 0.29 µg/ml, genetic background: wild type
[16] = 0.29 µg/ml, genetic background: ΔmarA
[17] = 0.29 µg/ml, genetic background: Δrob
[18] = 0.29 µg/ml, genetic background: ΔsoxS

NCC[C@H](O)C(=O)N[C@@H]1C[C@H](N)[C@@H](O[C@H]2O[C@H](CN)[C@@H](O)[C@H](O)[C@H]2O)[C@H](O)[C@H]1O[C@H]1O[C@H](CO)[C@@H](O)[C@H](N)[C@H]1O [Amikacin]
promoter activity interaction Z-score [1, 7]: -0.0946 ± 0.19
promoter activity interaction Z-score [1, 8]: -0.446 ± 0.067
promoter activity interaction Z-score [1, 9]: -0.0638 ± 0.15
promoter activity interaction Z-score [1, 10]: 0.407 ± 0.79
promoter activity interaction Z-score [1, 11]: -0.184 ± 0.091
promoter activity interaction Z-score [1, 12]: 0.671 ± 0.15
promoter activity interaction Z-score [1, 13]: 0.0534 ± 0.092
promoter activity interaction Z-score [1, 14]: 0.0811 ± 0.13
promoter activity interaction Z-score [1, 15]: 0.115 ± 0.19
promoter activity interaction Z-score [1, 16]: -0.213 ± 0.41
promoter activity interaction Z-score [1, 17]: 0.174 ± 0.22
promoter activity interaction Z-score [1, 18]: 0.725 ± 0.52
promoter activity interaction Z-score [2, 7]: 0.278 ± 0.0046
promoter activity interaction Z-score [2, 8]: -0.0226 ± 0.005
promoter activity interaction Z-score [2, 9]: 0.217 ± 0.22
promoter activity interaction Z-score [2, 10]: 0.0839 ± 0.14
promoter activity interaction Z-score [2, 11]: 0.512 ± 0.097
promoter activity interaction Z-score [2, 12]: -0.00684 ± 0.057
promoter activity interaction Z-score [2, 13]: 0.12 ± 0.33
promoter activity interaction Z-score [2, 14]: 0.119 ± 0.33
promoter activity interaction Z-score [2, 15]: -0.0466 ± 0.17
promoter activity interaction Z-score [2, 16]: -0.0853 ± 0.18
promoter activity interaction Z-score [2, 17]: 0.176 ± 0.21
promoter activity interaction Z-score [2, 18]: 0.577 ± 0.056
promoter activity interaction Z-score [3, 7]: 0.0689 ± 0.025
promoter activity interaction Z-score [3, 8]: -0.0472 ± 0.084
promoter activity interaction Z-score [3, 9]: -0.503 ± 0.43
promoter activity interaction Z-score [3, 10]: 0.197 ± 1.1
promoter activity interaction Z-score [3, 11]: 0.165 ± 0.46
promoter activity interaction Z-score [3, 12]: -0.0471 ± 0.24
promoter activity interaction Z-score [3, 13]: -0.472 ± 0.32
promoter activity interaction Z-score [3, 14]: -0.668 ± 0.2
promoter activity interaction Z-score [3, 15]: 0.00226 ± 0.33
promoter activity interaction Z-score [3, 16]: -0.365 ± 0.65
promoter activity interaction Z-score [3, 17]: -0.428 ± 0.22
promoter activity interaction Z-score [3, 18]: -0.0742 ± 0.3
promoter activity interaction Z-score [4, 7]: 0.19 ± 0.2
promoter activity interaction Z-score [4, 8]: -0.331 ± 0.085
promoter activity interaction Z-score [4, 9]: 0.0353 ± 0.83
promoter activity interaction Z-score [4, 10]: -0.155 ± 0.68
promoter activity interaction Z-score [4, 11]: 0.0679 ± 0.58
promoter activity interaction Z-score [4, 12]: -0.461 ± 0.45
promoter activity interaction Z-score [4, 13]: -0.248 ± 0.33
promoter activity interaction Z-score [4, 14]: -0.642 ± 0.14
promoter activity interaction Z-score [4, 15]: -0.115 ± 0.051
promoter activity interaction Z-score [4, 16]: 0.598 ± 0.21
promoter activity interaction Z-score [4, 17]: -1.2 ± 0.31
promoter activity interaction Z-score [4, 18]: -0.0862 ± 0.53
promoter activity interaction Z-score [5, 7]: 0.354 ± 0.11
promoter activity interaction Z-score [5, 8]: 0.016 ± 0.15
promoter activity interaction Z-score [5, 9]: 0.176 ± 0.043
promoter activity interaction Z-score [5, 10]: 0.0385 ± 0.3
promoter activity interaction Z-score [5, 11]: 0.336 ± 0.13
promoter activity interaction Z-score [5, 12]: 0.137 ± 0.1
promoter activity interaction Z-score [5, 13]: 0.346 ± 0.51
promoter activity interaction Z-score [5, 14]: -0.156 ± 0.15
promoter activity interaction Z-score [5, 15]: 0.219 ± 0.2
promoter activity interaction Z-score [5, 16]: -0.031 ± 0.32
promoter activity interaction Z-score [5, 17]: -0.131 ± 0.29
promoter activity interaction Z-score [5, 18]: 0.0937 ± 0.57
promoter activity interaction Z-score [6, 7]: -0.282 ± 0.25
promoter activity interaction Z-score [6, 8]: -0.355 ± 0.29
promoter activity interaction Z-score [6, 9]: 1.45 ± 1.6
promoter activity interaction Z-score [6, 10]: 1.15 ± 0.34
promoter activity interaction Z-score [6, 11]: 0.0971 ± 0.8
promoter activity interaction Z-score [6, 12]: 0.793 ± 0.15
promoter activity interaction Z-score [6, 13]: 0.637 ± 0.84
promoter activity interaction Z-score [6, 14]: -0.668 ± 0.34
promoter activity interaction Z-score [6, 15]: 1.16 ± 1.8
promoter activity interaction Z-score [6, 16]: -0.226 ± 1.1
promoter activity interaction Z-score [6, 17]: 1.53 ± 1.6
promoter activity interaction Z-score [6, 18]: 1.21 ± 0.019
